RGS4-Gao reg – modulators of RGS4 binding to Galphao, primary screen, biochemical, multiplexed bead flow cytometry. Guanine nucleotide-binding protein G(o) subunit alpha (Homo sapiens), P09471. actives lie on both sides. binding response (% of control), % at 10 µM. 220,000 compounds, 0.33% hits. AID 1415, 2008; in the data active = binding response below about 49% or above about 150%; inactive = in between;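 note: fluorescent Galphao activated with aluminum fluoride binding bead-coupled RGS4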
Target sequence (P09471 whole entry, looked up): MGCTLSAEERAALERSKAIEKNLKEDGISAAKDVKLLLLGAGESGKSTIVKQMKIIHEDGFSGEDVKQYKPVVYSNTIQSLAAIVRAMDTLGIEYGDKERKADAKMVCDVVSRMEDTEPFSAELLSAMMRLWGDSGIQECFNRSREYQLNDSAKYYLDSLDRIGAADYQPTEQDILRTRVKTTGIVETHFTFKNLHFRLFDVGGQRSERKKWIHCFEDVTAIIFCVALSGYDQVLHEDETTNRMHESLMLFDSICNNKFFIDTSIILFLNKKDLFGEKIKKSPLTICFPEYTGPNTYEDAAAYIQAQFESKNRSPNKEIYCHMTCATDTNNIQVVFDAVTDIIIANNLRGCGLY
Avidin fluor – green autofluorescence of compounds with avidin beads – biophysical, 488/530 nm, flow cytometry, artefact control, profiling panel; fluorescence (KMESF) at 10 µM; 220,000 compounds, 0.38% hits; AID 1775, 2009; compound fluorescence 488/530 nm; active compounds read high; in the data active = fluorescence above about 47
RGS16-Gao – modulators of RGS16 binding to Galphao, primary screen, biochemical, human proteins, multiplexed bead flow cytometry; bead-based flow cytometry RGS16-Galphao binding, fluorescence; actives lie on both sides; 220,000 compounds, 0.38% hits; binding response (% of control), % at 10 µM;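 note: Galphao activated by GDP with aluminum fluoride before binding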
Target sequence (O15492 whole entry, looked up): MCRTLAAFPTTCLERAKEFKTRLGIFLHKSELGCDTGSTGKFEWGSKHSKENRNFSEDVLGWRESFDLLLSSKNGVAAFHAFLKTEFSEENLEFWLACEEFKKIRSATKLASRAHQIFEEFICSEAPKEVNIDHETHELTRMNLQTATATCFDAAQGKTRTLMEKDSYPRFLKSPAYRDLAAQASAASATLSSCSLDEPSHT
Target sequence (P09471 whole entry, looked up): as the sequence (P09471 whole entry, looked up) above
RGS7-Gao reg – RGS7-Galphao binding modulators, primary screen, biochemical, multiplexed bead flow cytometry | actives lie on both sides | binding response (% of control), % at 10 µM | 220,000 compounds, 0.35% hits; in the data active = binding response below about 49% or above about 150%; inconclusive = no clear call, values can overlap the other calls; inactive = in between;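 note: fluorescent Galphao held in activated GDP-AlF4 state binding bead-coupled RGS7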
GSH bead fluor – compound fluorescence on glutathione beads, profiling panel, artefact control, biophysical, 488/530 nm, flow cytometry | 190,000 compounds, 0.25% hits | GSH beads flow cytometry, compound fluorescence 488/530 nm; active compounds read high | fluorescence (KMESF) at 10 µM; in the data active = fluorescence above about 89;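 note: glutathione beads carrying GST-tagged Bcl family fusion proteins plus one bare bead set; values are compound well signal with DMSO vehicle wells as background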
RGS8-Gao reg – RGS8-Galphao binding modulators, primary screen, biochemical, multiplexed bead flow cytometry | actives lie on both sides | response (percent of control binding), % at 10 µM | 220,000 compounds, 0.34% hits | AID 1423, 2008; in the data active = response below about 60% or above about 140%; inactive = in between;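 note: Galphao activated as the GDP aluminium fluoride complex binding bead-coupled RGS8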
RGS-Gao – modulators of RGS–Galpha-o binding, primary screen, biochemical, multiplexed beads, flow cytometry, RGS4/7/8/16/19; 1,600 compounds, 99% hits; RGS4–Galpha-o binding response, % at 10 µM; multiplexed bead flow cytometry; shares compounds with RGS16-Gao; AID 1504, 2009;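 note: fluorescently labeled Galpha-o bound to GDP with aluminium fluoride binding biotinylated RGS beads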
Avidin counter – disruption of biotin probe capture by avidin, counter-screen for RGS protein interaction modulators, biochemical, flow cytometry, bead-based | 1,700 tested, under 10 active | shares compounds with RGS16-Gao | streptavidin beads, fluorescein-biotin binding | inhibition, % at 10 µM;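 active = inhibition above 50%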;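 note: median green fluorescence of gated singlet beads compared with DMSO control wells; 0% = DMSO wells and 100% = complete loss of bead fluorescence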
RGS8-Gao single – RGS8-Galphao binding modulators, confirmation, biochemical, multiplexed bead flow cytometry, single concentration; shares compounds with RGS16-Gao; bead-based flow cytometry RGS8-Galphao binding, fluorescence; actives lie on both sides; binding response (% of control), % at 10 µM; 1,700 compounds, 3% hits; in the data active = binding response below about 72% or above about 130%; inactive = in between;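 note: Galphao activated as GDP AlF4 complex before binding bead RGS8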
RGS7-Gao single – RGS7-Galphao binding modulators, confirmation, biochemical, multiplexed bead flow cytometry, single concentration | shares compounds with RGS16-Gao | bead-based flow cytometry RGS7-Galphao binding; actives lie on both sides | response (percent of control binding), % at 10 µM | 1,700 compounds, 7.8% hits | AID 1837, 2009; in the data active = response below about 75% or above about 130%; inactive = in between;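 note: fluorescent Galphao activated with GDP and aluminum fluoride binding bead-coupled RGS7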
RGS16-Gao conf – modulators of RGS16-Galphao protein binding, confirmation, biochemical, single concentration, multiplexed bead flow cytometry; shares compounds with RGS16-Gao; bead-based flow cytometry; actives lie on both sides; response (% of control binding), % at 10 µM; 1,700 compounds, 4% hits; in the data active = response below about 74% or above about 130%; inactive = in between;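 note: Galphao activated as the GDP aluminium fluoride complex binding bead-coupled RGS16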
RGS4-Gao single – modulators of RGS4-Galphao protein binding, confirmation, biochemical, single concentration, multiplexed bead flow cytometry. 1,700 compounds, 4% hits. binding response (% of control), % at 10 µM. actives lie on both sides. shares compounds with RGS16-Gao; in the data active = binding response below about 74% or above about 130%; inactive = in between
RGS19-Gao single – regulators of RGS19-Galphao binding, confirmation, biochemical, single point, multiplexed bead flow cytometry. AID 1841, 2009. response (percent of control binding), % at 10 µM. 1,700 compounds, 5% hits. shares compounds with RGS16-Gao. bead-based flow cytometry RGS19-Galphao binding; actives lie on both sides; in the data active = response below about 50% or above about 160%; inactive = in between;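 note: 100% = no compound control and 0% = blank background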
Active calls of the source: *; i = inactive; ? = inconclusive; . = no result given; [ ] = remark or other dose. Compounds with a hit are over-represented: about 1.2% of the library has one in this group of screens. Unless noted, the rule behind the calls is not given here.

SMILES	RGS4-Gao reg	Avidin fluor	RGS16-Gao	RGS7-Gao reg	GSH bead fluor	RGS8-Gao reg	Avidin counter	RGS8-Gao single	RGS7-Gao single	RGS16-Gao conf	RGS4-Gao single	RGS19-Gao single	others
Cc1cc(C)n(C(=O)COc2ccc([N+](=O)[O-])cc2)n1	101.8	3	107.8	102.0	8	102.0	.	.	.	.	.	.
O=C(NNC(=O)c1nn(-c2ccc(F)cc2)ccc1=O)c1ccccc1Cl	95.9	8	98.2	?	.	99.1	.	.	.	.	.	.
Cc1ccc(NC(=O)/C=C\C(=O)NCC(=O)O)cc1	91.0	9	86.7	98.8	13	94.5	.	.	.	.	.	.
COc1cc(NC(=O)CSc2nnc(C)s2)cc(OC)c1OC	102.8	8	103.0	102.4	19	101.4	.	.	.	.	.	.
Cc1nc(C(=O)NCCC(C)C)sc1C1(C)CC(c2ccccc2)=NO1 (stereo not given)	99.7	8	103.2	?	.	99.5	.	.	.	.	.	.
CCC(=O)Nc1cc(-c2nn(CC(=O)N3CCCCC3)c(=O)c3ccccc23)ccc1N1CCOCC1	117.0	143*	108.5	155.4*[activator]	34	100.1	-1.6	103.6	99.6	102.9	101.3	111.6	RGS-Gao=117.0*
FC(F)(Cl)c1nnc2ccc(Cl)nn12	99.3	7	97.3	95.0	12	101.7	.	.	.	.	.	.
O=C(COC(=O)c1ccc2c(c1)C(=O)N(c1cccc3ncccc13)C2=O)c1ccc(Cl)cc1	100.9	3	102.9	103.1	3	106.5	.	.	.	.	.	.
O=C(NNC(=S)Nc1ccc(Br)cc1Cl)c1ccncc1	112.4	90*	110.3	164.3*[activator]	21	102.0	1.8	101.8	100.5	103.7	102.9	109.5	RGS-Gao=112.4*
CCN(CC)S(=O)(=O)c1ccc(N(C)Cc2cccnc2)nc1	105.2	11	98.6	100.9	35	101.9	.	.	.	.	.	.
COc1ccc(NC(=O)NCCCN2CCN(c3cc(C)ccc3C)CC2)cc1	104.6	6	100.8	99.6	17	102.6	.	.	.	.	.	.
COc1ccc(C)cc1NC(=O)Nc1ccccc1	104.3	13	97.7	103.7	57	100.8	.	.	.	.	.	.
COc1ccc(NC(=O)Nc2cc(C)ccc2OC(F)F)c(OC)c1	.	.	.	.	33	.	-0.1	81.2	71.6*	79.8	77.7	71.4
COc1ccc2oc3cc(C)[n+]([O-])c(-c4ccc(Cl)cc4)c3c2c1	41.2*	-1	89.8	52.3	11	77.8	i	105.4	114.4	111.7	110.7	107.0
COC(=O)c1cc(NC(=O)c2cc(C(C)(C)C)nn2Cc2ccc(F)cc2)ccc1N1CCOCC1	99.6	8	100.2	?	.	97.4	.	.	.	.	.	.
Cc1cccc(NC(=O)c2cn(-c3ccccc3)nc2-c2ccccc2)c1	100.8	2	106.3	101.6	7	104.4	.	.	.	.	.	.
CCCN1CCN(CCCNC(=O)CCNC(=O)Cn2ccc3ccccc3c2=O)CC1	103.6	5	230.4	104.7	38	141.7*[activator]	1.7	101.0	102.8	103.0	102.3	106.1	RGS-Gao=103.6*
Cc1c(Cl)cccc1NC(=O)C1Cc2ccccc2CN1C(=O)c1ccccc1 (stereo not given)	99.3	14	95.7	96.9	19	99.4	.	.	.	.	.	.
CCOc1ccccc1NS(=O)(=O)N(C)C	11.0*	6	-852.6	61.5	15	64.7	-0.8	99.9	96.1	97.8	94.2	102.4
O=C(CN1CCc2ccccc2C1)Nc1ccc(Br)cc1	120.5	3	361.7	110.9	54	145.7*[activator]	1.7	100.4	94.4	99.8	98.6	103.6	RGS-Gao=120.5*
Cc1cc(C)cc(NC(=O)Nc2ccccc2N2CCCCC2)c1	95.7	7	100.0	?	.	101.2	.	.	.	.	.	.
CC1(C)OC(=O)C(=Cc2ccc(-c3ccc(S(N)(=O)=O)cc3)o2)C(=O)O1	94.8	6	93.7	93.7	65	83.2	-2.2	72.5*	88.3	95.1	93.0	50.5*
C=CCN(c1ccccc1OC)S(=O)(=O)c1cccc(C(=O)OCC(=O)c2c[nH]c3ccccc23)c1	99.7	11	100.3	99.0	9	100.9	.	.	.	.	.	.
O=C(Nc1ccc2c(c1)OCCO2)c1coc2ccccc2c1=O	101.5	7	98.6	97.2	11	99.2	.	.	.	.	.	.
COc1ccc(C(CCO)NC(=O)c2cccs2)cc1OC (stereo not given)	102.8	6	102.0	109.5	20	103.1	.	.	.	.	.	.
CCOC(=O)c1c(NC(=O)c2cc(-c3ccc(O)cc3)on2)sc(C(C)=O)c1C	258.5*[activator]	12	344.1*[activator]	122.3	13	109.5	-1.0	105.7	145.2*[activator]	195.8*[activator]	151.7*[activator]	432.9*[activator]
COc1ccc(C(=O)OC(C)CN2CCOCC2)cc1OC (stereo not given)	103.0	6	105.4	101.6	6	100.8	.	.	.	.	.	.
CCC(C)(C)C1CCc2nc3ccccc3c(C(=O)OC(C)C(=O)Nc3c(C)n(C)n(-c4ccccc4)c3=O)c2C1 (stereo not given)	101.8	15	114.8	107.9	10	104.0	.	.	.	.	.	.
CNc1nc(-c2c[nH]c3ccccc23)cs1	191.7*[activator]	93*	202.1*[activator]	150.8*[activator]	24	111.1	-1.7	97.8	101.1	97.5	100.8	105.5

Source: PubChem
